The source of these data is PubChem BioAssay.

Unmarked numbers belong to inactive results. How the calls were made is not given here.

For this experiment, the target named is Pantothenate synthetase (Mycobacterium tuberculosis (strain ATCC 25618 / H37Rv)) (UniProt P9WIL5). As to the kind of experiment: Recombinant Mtb pantothenate synthetase (PanC) inhibitors, coupled enzyme, confirmatory (AID 375).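 Further: 0% = full reaction with vehicle and 100% = no enzyme background.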 Conditions: coupled enzyme assay; at 10 µM, stronger effect = higher value.
Pantothenate synthetase (Mycobacterium tuberculosis (strain ATCC 25618 / H37Rv)), sequence (P9WIL5 whole entry, looked up): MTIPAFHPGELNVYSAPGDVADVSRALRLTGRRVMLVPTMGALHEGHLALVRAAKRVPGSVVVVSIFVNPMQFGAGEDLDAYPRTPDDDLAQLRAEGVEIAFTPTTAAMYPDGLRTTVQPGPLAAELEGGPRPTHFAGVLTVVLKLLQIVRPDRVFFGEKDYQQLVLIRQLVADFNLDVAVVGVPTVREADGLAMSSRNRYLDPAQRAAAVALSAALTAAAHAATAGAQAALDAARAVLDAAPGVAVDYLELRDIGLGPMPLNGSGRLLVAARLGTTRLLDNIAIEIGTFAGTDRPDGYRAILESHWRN
The term inhibition denotes the relative decrease from the control value, in per cent. As to `CC(C)=CC/C=C1\CCC(C(=O)O)C(C(=O)O)C1` (stereo not given), the inhibition was 0%.

Regarding `COC(=O)N1CC(c2ccccc2)CC1=O` (stereo not given), the inhibition is 4%. As for `CCc1ncc(C(O)c2cccc(OC)c2OC)n1C` (stereo not given), the figure is 0%. As for `O=C(NC1CCCC1)C(c1cccs1)N(C(=O)c1ccno1)c1ccccc1` (stereo not given), the figure is 9%; as for `Cc1cc(NS(=O)(=O)c2ccc(Nc3nc(-c4sc(N)nc4C)cs3)cc2)no1`, 4%; as for `CCOc1ccc(-c2cc(CCCC(=O)N3CCN(c4ccc(OC)cc4)CC3)no2)cc1`, 0%. As for `CCOc1cc(NC(=O)c2ccco2)c(OCC)cc1NC(=O)CCc1ccc(OC)cc1`, the figure is 3%; as for `CCn1c(=S)ccc2ccc(OC)cc21`, 0%; as for `CC(C)OC(=O)CSc1nnc(-c2ccco2)n1N`, 0%. For the compound `COCCn1c(C)cc(C(=O)CSc2nc3ccccc3c(=O)[nH]2)c1C`, the inhibition was 0%. On to `CCN(CC)Cc1nc2c(c(=O)[nH]1)C1(CCCCC1)Cc1ccccc1-2`, for which the inhibition is 3%.

Take `CC(=O)Nc1ccc(S(=O)(=O)N2CCC(c3nc4ccccc4[nH]3)CC2)cc1`: the inhibition is 0%. As for `O=C(NC1CCS(=O)(=O)C1)N1CCCCC1` (stereo not given), the figure is 7%; as for `C=C(Cl)COc1ccc2c(C)cc(=O)oc2c1`, 2%. As for `CCCCOCCCNC(=O)c1ccccc1OCC`, the figure is 2%; as for `Cc1ccccc1OCCCN1C(=O)C(=O)c2cccc(C)c21`, 0%; as for `COc1ccc(OC)c(NC(=O)C23CCC(C)(C(=O)C2)C3(C)C)c1` (stereo not given), 3%. As for `CC(=O)c1ccc(NC2OC(C)C(O)C(O)C2O)cc1` (stereo not given), the figure is 3%; as for `COc1nc(NCCc2ccc(OC)c(OC)c2)nc(NC(C)(C)CO)n1`, 0%; as for `COc1cccc(-n2c(SCC(=O)OC(C)C)nnc2-c2cccnc2)c1`, 2%.

For `CCN(CC)C(=O)c1ccc(NS(=O)(=O)c2ccccc2)cc1`, the inhibition is 0%. As for `CCOC(=O)CSc1nnc([C@H](CC(C)C)NC(=O)OC(C)(C)C)o1`, the figure is 2%.

Turning to `CC(=O)SCCC(=O)Nc1ccccc1`, the inhibition is 0%. As for `Cc1ccc(NC(=O)c2ccccc2F)nc1`, the figure is 2%; as for `CCc1nc2sc3ccccc3c(=O)c2c(=O)n1Cc1ccco1`, 0%; as for `CCCCSCCCNC(=O)CS(=O)Cc1nc(-c2cccc(C)c2)oc1C` (stereo not given), 6%. Regarding `COc1ccc(C2CC(=O)C(C=NCCCN3CCOCC3)=C(O)C2)cc1` (stereo not given), the inhibition was 0%. As for `Cc1cc(C)n(-c2nc3sc4c(c3c3nnc(SCC(N)=O)n23)CC(C)(C)OC4)n1`, the figure is 0%; as for `Cc1cccc2cc(CN(Cc3nnnn3Cc3ccccc3)C3CCCC3)c(=O)[nH]c12`, 0%. As for `CC(=O)C(Sc1ncnc2c1nnn2-c1ccc(F)cc1)C(=O)N(C)C` (stereo not given), the figure is 0%. As for `COc1ccc2cc(CN(Cc3ccco3)C(c3nnnn3C3CCCCC3)C(C)C)c(=O)[nH]c2c1` (stereo not given), the inhibition is 5%. `Cc1ccc(-c2csc3ncn(-n4c(C)ccc4C)c(=O)c23)o1`: the inhibition is 0%.

In the case of `Cc1oc(-c2ccccc2F)nc1CS(=O)(=O)CC(=O)NCCCN1CCc2ccccc2C1`, the inhibition is 0%. With `COC(=O)c1ccccc1S(=O)(=O)N(CCCO)Cc1cc2c(C)ccc(C)c2[nH]c1=O`, the inhibition is 2%. As for `O=c1[nH]c2ccccc2nc1NCCN1CCOCC1`, the figure is 1%; as for `CCOC(=O)C1=C(C)NC(=O)C(C#N)C1c1ccco1` (stereo not given), 5%; as for `O=C(CS(=O)(=O)c1cn(Cc2ccc(Cl)cc2)c2ccccc12)N1CCOCC1`, 0%. As for `COc1ccccc1C(=O)NCCNC(=O)c1ccco1`, the figure is 0%. As for `CCS(=O)(=O)N1CCC(C(=O)NCCc2ccc(C)cc2)CC1`, the figure is 0%; as for `O=C(c1ccc2nc(N3CCCCC3)sc2c1)N1CCN(c2ccccn2)CC1`, 0%.
